According to PubChem BioAssay (NCI):
Compounds without any hit were thinned out: in the full panel of roughly 79,000, 15% have a hit. Values without a mark were called inactive. The source made the active and inactive calls. No stated cut-off is given here; in the data, active means growth inhibition above about 70%; inactive means the rest.

Columns and labels:
[1] = NCI Yeast Anticancer Drug Screen. Data for the rad50 strain (AID 155);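 further: 0% = growth of vehicle-only cultures of the same strain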; settings: S. cerevisiae rad50 strain growth inhibition, active compounds read high
Summary of the method: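 A DNA repair-deficient yeast mutant serves as the test organism; compound-induced growth inhibition is calculated against vehicle-treated cells.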

[2] = NCI Yeast Anticancer Drug Screen. Data for the mec2-1 strain (AID 157); settings: S. cerevisiae mec2-1 strain, active compounds read high
Summary of the method: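 Strain: mec2-1 (DNA repair/cell cycle alteration). Compound exposure, then growth measured; inhibition expressed relative to vehicle.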

[3] = NCI Yeast Anticancer Drug Screen. Data for the sgs1 mgt1 strain (AID 161);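 further: 0% = growth of cultures given vehicle only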; settings: S. cerevisiae sgs1 mgt1 strain, active compounds read high
Summary of the method: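 Read-out: growth inhibition vs vehicle controls. Cells: mutant yeast strain deficient in DNA damage repair.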

[4] = NCI Yeast Anticancer Drug Screen. Data for the cln2 rad14 strain (AID 165);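 further: 0% = growth equal to vehicle treated cultures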; settings: S. cerevisiae cln2 rad14 strain, active compounds read high
Summary of the method: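 Compounds are applied to the cln2 rad14 yeast strain, and growth is then compared with that of vehicle-treated cultures to give inhibition.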

[5] = NCI Yeast Anticancer Drug Screen. Data for the bub3 strain (AID 167); settings: S. cerevisiae bub3 mutant strain, active compounds read high
Summary of the method: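 Inhibition values come from growth of compound-treated mutant yeast normalised to vehicle-treated controls.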

[6] = NCI Yeast Anticancer Drug Screen. Data for the mlh1 rad18 strain (AID 175); settings: S. cerevisiae mlh1 rad18 strain growth inhibition, active compounds read high
Summary of the method: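 Read-out is yeast growth inhibition, calculated against vehicle-only controls. The compound was applied to a strain engineered with DNA damage repair alterations.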

[7] = at 5.0 µM (retest, dose inferred, filed as 0.5)
[8] = at 50.0 µM (retest, dose inferred, filed as 5.0)

| Structure (SMILES) | growth inhibition [1, 7] | growth inhibition [1, 8] | growth inhibition ([1]; at 50.0 µM) | growth inhibition [2, 7] | growth inhibition [2, 8] | growth inhibition ([2]; at 50.0 µM) | growth inhibition [3, 7] | growth inhibition [3, 8] | growth inhibition ([3]; at 50.0 µM) | growth inhibition [4, 7] | growth inhibition [4, 8] | growth inhibition ([4]; at 50.0 µM) | growth inhibition [5, 7] | growth inhibition [5, 8] | growth inhibition ([5]; at 50.0 µM) | growth inhibition [6, 7] | growth inhibition [6, 8] | growth inhibition ([6]; at 50.0 µM) |
| --- | --- | --- | --- | --- | --- | --- | --- | --- | --- | --- | --- | --- | --- | --- | --- | --- | --- | --- |
| Cc1cc2nc3ccc(N(C)C)cc3nc2cc1N | 42% | 94% (active) | 51.6% | 20% | 89% (active) | 93.8% (active) | 42% | 94% (active) | 45.9% | 29% | 80% (active) | 82.2% (active) | 19% | 90% (active) | 94.9% (active) | 42% | 92% (active) | 92% (active) |
| CCCCOC(=O)C#CC(=O)OCCCC | -144% | -114% | 99.6% (active) | -45% | -46% | 99.5% (active) | -64% | -40% | 99.3% (active) | -58% | -65% | 99.2% (active) | -69% | -71% | 99.3% (active) | -146% | -105% | 99.2% (active) |
| C=CC1(C)CCC2C(=CCC3C(C)(C(=O)O)CCCC23C)C1 (stereo unspecified) (tested in a mixture with another compound) | -5% | 61% | 65.1% | 0% | 87% (active) | 74.2% (active) | -5% | 59% | 32.4% | -28% | 66% | 76.8% (active) | -17% | 66% | 64.2% | 6% | 84% (active) | 72% (active) |
| CCOC(=O)C(=Cc1ccc(OC)cc1)C(=O)OCC | 0% | 62% | 39.6% | -1% | 70% (active) | 52.4% | -3% | 65% | 55.6% | 1% | 57% | 5.95% | 18% | 86% (active) | 68.8% | -1% | 77% (active) | 66.5% |
| CN(C)C(=O)c1ccccc1SC(=S)NCc1ccccc1 | 0% | 99% (active) | 98.1% (active) | -2% | 99% (active) | 91.3% (active) | 2% | 93% (active) | 95.8% (active) | -3% | 99% (active) | 95.3% (active) | -7% | 99% (active) | 88.2% (active) | -3% | 98% (active) | 96.6% (active) |
| COC(=O)CCC(=O)NCCc1ccc2c([nH]c3ccccc32)c1C | 12% | 5% | 55.6% | 5% | -1% | 59.7% | 4% | 11% | 71.2% (active) | 5% | -7% | 93% (active) | 5% | 4% | 63.5% | 3% | -2% | 91% (active) |
| CN(C)CCCNc1c2ccccc2nc2cccc([N+](=O)[O-])c12 | 93% (active) | 99% (active) | 89.4% (active) | 95% (active) | 99% (active) | 93% (active) | 95% (active) | 99% (active) | 92.8% (active) | 95% (active) | 99% (active) | 89.2% (active) | 76% (active) | 99% (active) | 90.8% (active) | 90% (active) | 98% (active) | 89.9% (active) |
| CCCCC(C)(C)OC(=O)Nc1ccc(Br)cc1 | 0% | 95% (active) | 96.3% (active) | -14% | 94% (active) | 86.2% (active) | -8% | 95% (active) | 97.8% (active) | 43% | 96% (active) | 84.2% (active) | -8% | 93% (active) | 35.5% | -2% | 96% (active) | 97.4% (active) |
| CCCCN(CCO)CC(O)Cn1cnc2c(N)ncnc21 (stereo unspecified) (tested in a mixture with another compound) | -12% | -5% | 21.9% | -12% | -8% | -5.45% | -18% | 0% | -3.9% | -18% | -7% | 18.7% | 1% | -8% | 3.2% | 3% | -4% | 25.9% |
| COc1ccc2c(c1)c(=O)c1c(NCCN(C)C)ccc3nnn2c31 | 13% | 51% | 28.2% | -18% | 14% | 14.4% | 6% | 4% | 10.2% | -13% | 37% | 18.9% | -4% | 43% | 11.6% | -10% | -12% | 79.7% (active) |
| CC(C)(C)c1ccc(C(=O)C[n+]2ccc(Cl)c3ccc(Cl)cc32)cc1 | 0% | 98% (active) | 99% (active) | 1% | 99% (active) | 99.3% (active) | 0% | 99% (active) | 62.9% | -2% | 97% (active) | 53.5% | 2% | 98% (active) | -1.75% | 1% | 99% (active) | 99.2% (active) |
| CC1=C2CCC3C(CCC4(C)C(C(C)CCCC(C)C)CCC34)C2(C)CCC1=O (stereo unspecified) | -11% | -2% | 41% | 1% | -2% | 4.25% | 4% | -1% | 16.4% | 6% | 3% | 18.4% | 1% | 5% | 4.1% | 17% | 9% | 10.9% |
